Eight compounds from PubChem BioAssay (NCI) can be followed below.

What all share (test): NCI-60 one-dose screen, 48 h (100 = growth as untreated, 0 = no growth, -100 = all killed)
Common to all, as to settings: 10 µM

The test system of experiment [1] is K-562 leukemia.
In experiment [2] the test system is MALME-3M melanoma.
Experiment [3] deals with MDA-MB-231 breast.
Experiment [4] deals with RXF 393 renal.
The test system of experiment [5] is SF-268 CNS.
Experiment [6] relates to SF-295 CNS.
In experiment [7] the test system is SF-539 CNS.
For experiment [8], the system named is UACC-257 melanoma.
Experiment [9] deals with M14 melanoma.
For experiment [10], the system named is HCT-15 colon.
In experiment [11] the test system is HT29 colon.
Experiment [12] has as its system SNB-75 CNS.
Experiment [13] relates to SNB-19 CNS.
Experiment [14] deals with PC-3 prostate.
Experiment [15] deals with SK-MEL-5 melanoma.
The test system of experiment [16] is UACC-62 melanoma.
Experiment [17] relates to LOX IMVI melanoma.
The test system of experiment [18] is SK-MEL-28 melanoma.
Experiment [19] concerns SK-MEL-2 melanoma.
The test system of experiment [20] is U251 CNS.

Each structure is given as a SMILES string. Compounds without any hit were thinned out: in the full panel of roughly 83,000, 20% have a hit.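 Cells were grown in 96-well plates and exposed to the test compound at a single concentration for 48 hours; results are reported as percent growth, with values below 10 considered active.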 Unmarked numbers belong to inactive results. Calls of active or inactive are those of the source.

For the compound `CCOCCOCCOCCOCCOCCOCCOCCOCCOCCO` (tested in a mixture with another compound), the growth in experiment [1] is 4.03% (active); in [2], 0.836% (active); in experiment [3], 10.5%; in experiment [4], 37.3%; in experiment [5], 21.8%; in [6], -29.2% (active). Besides, the growth in experiment [7] was -10.1% (active); in experiment [8], -7.19% (active); in experiment [9], 10.8%; in experiment [10] it was 22.1%; in [11], -44% (active); in experiment [12], 32.8%. Also, the growth in [13] was 25.2%; in experiment [14] it was 9.21% (active); in experiment [15], -81.6% (active); in [16], 13.2%; in experiment [17] it was -72.5% (active); in [18], 36.5%. In addition, the growth in experiment [19] was -61.7% (active).

On to `Cc1cc(N(CCCNc2ccnc3cc(Cl)ccc23)Cc2cccs2)nc(Cl)n1`, for which the growth is 0.837% (active) in experiment [1]; 37.9% in experiment [2]; 46.6% in experiment [3]; 46.2% in experiment [4]; 61.9% in [5]; 36% in [6]. Further, the growth in [7] was 56.3%; in [9] it was 22.9%; in experiment [10], 24.3%; in experiment [11], 7.06% (active); in [12], 49.2%; in experiment [13], 76.1%. In addition, the growth in experiment [20] was 40%; in [14] it was 40.4%; in experiment [15], -14.9% (active); in experiment [16], 47.5%; in experiment [17], 8.99% (active); in [19], 64.7%.

Turning to `CCN(CC)CCCC(C)Nc1nc(-c2ccc(OC)cc2)nc2cc(Cl)ccc12` (stereo not drawn), the growth was 44.3% in experiment [1]; 79.2% in [2]; 28.9% in experiment [3]; 60.1% in experiment [5]; 89.7% in [6]; 62% in [7]. Moreover, the growth in [8] was 46%; in experiment [9], -29% (active); in experiment [10], 49.9%; in experiment [11], 27.9%; in experiment [12], 59.6%; in [13] it was 74.6%. In addition, the growth in experiment [20] is 57%; in [14], 48.4%; in experiment [15], 0.434% (active); in experiment [16] it was -46.9% (active); in [17], 32.8%; in experiment [18], -70% (active). In addition, the growth in [19] was 98.2%.

`COc1cc(-c2nnc(-c3c(-c4ccc(F)cc4)nc4ccccn34)o2)cc(OC)c1OC`: the growth in experiment [1] is 98.8%; in [2], 105%; in experiment [3] it was 64.6%; in [4], 66.9%; in experiment [6] it was 74.6%; in experiment [7], 26.4%. In addition, the growth was 92.1% in experiment [8]; 104% in [9]; 90.6% in [10]; 84.3% in experiment [11]; 2.43% (active) in experiment [12]; 78.4% in experiment [13]. Moreover, the growth was 59.5% in experiment [20]; 90.7% in experiment [14]; 63.3% in [15]; 89.9% in [16]; 69.7% in experiment [17]; 87.5% in experiment [18]. The growth in [19] is 106%.

For `COc1cc(-c2nc(-c3nnc(-c4ccccc4Cl)o3)c3ccccn23)cc(OC)c1OC`, the growth is 65.8% in experiment [1]; 119% in experiment [2]; 90.7% in experiment [3]; 90.8% in experiment [4]; 77.9% in experiment [6]; 88.3% in [7]. Moreover, the growth in experiment [8] is 91.4%; in [9] it was 112%; in experiment [10], 73.3%; in experiment [11], 91.4%; in experiment [12], 79.4%; in experiment [13], 101%. Also, the growth in [20] was 96.9%; in experiment [14], 74.2%; in experiment [15] it was 80.2%; in [16], 69.8%; in [17], 77.9%; in [18] it was 94.6%. The growth in [19] is 79%.

Turning to `CN1CCC(CNc2cc(C3(C(=O)Nc4cc(C(=O)Nc5ccc(Cl)c(C(F)(F)F)c5)ccc4F)CC3)ncn2)CC1`, the growth in [1] was -60.3% (active); in experiment [2], -67.7% (active); in experiment [3] it was -32.2% (active); in experiment [4], -46.8% (active); in [5] it was 18.2%; in experiment [6] it was -54.4% (active). Further, the growth is -57.2% (active) in [7]; -52% (active) in [9]; -20.3% (active) in experiment [10]; -26.6% (active) in experiment [11]; 23.1% in [12]; -34.1% (active) in experiment [13]. Besides, the growth in experiment [20] is -37.5% (active); in experiment [14], -23% (active); in experiment [15], -95.4% (active); in experiment [16], 32.9%; in [17], -74.2% (active); in experiment [18] it was -54.7% (active). In addition, the growth in [19] was -57.2% (active).

Regarding `COc1ccc(/C(=C2/O[C@@H]([C@H]3COC(C)(C)O3)[C@H]3OC(C)(C)O[C@@H]23)c2cc(OC)c(OC)c(OC)c2)cc1O`, the growth is 10.2% in experiment [1]; 69.6% in experiment [2]; 54.5% in [3]; 37.8% in experiment [5]; 77.6% in [6]; 21.5% in [7]. In addition, the growth in experiment [8] is 126%; in experiment [9], 19.5%; in experiment [10] it was 32.5%; in [11], 113%; in experiment [12] it was 24.3%; in experiment [13], 27.6%. Also, the growth was 61.2% in experiment [20]; 29.4% in [14]; 61.8% in experiment [15]; 82.9% in experiment [16]; 47.6% in [17].

`COc1cc(-c2nc(-c3nnc(-c4ccc(F)c(Cl)c4)o3)c3ccccn23)cc(OC)c1OC`: the growth was 52.6% in [1]; 13.4% in experiment [2]; 57.3% in experiment [3]; 40.4% in [4]; 37.3% in [6]; 37% in [7]. The growth in experiment [8] is 40.3%; in experiment [9], 70%; in experiment [11], 15.2%; in experiment [12], 3.25% (active); in experiment [13], 4.53% (active); in experiment [20], 31.8%. Also, the growth in [14] is 56.1%; in experiment [15], 39.7%; in experiment [16], 33.9%; in experiment [17] it was 58.2%; in [18], 41.4%; in experiment [19], 25.8%.
